Measurements published in PubChem BioAssay (NCATS).
Inconclusive results are not listed. A call without a number means that no potency is given here. A number with no mark means an inactive call. Active and inactive are the calls of the source. Calls follow the shape of the dose curve; as a rule, active = well fitted inhibition curve with a large enough effect; inconclusive = small, poorly fitted or top-dose-only effect; inactive = flat fitted curve, though single readings scatter.

assay: P-glycoprotein substrates identified in KB-8-5-11 adenocarcinoma cell line, qHTS therapeutic library screen (AID 1346987); conditions: KB-8-5-11 (P-gp overexpressing) viability, CellTiter-Glo, 72 h; series mostly up to 44.5 µM; also: nearly all actives have a fitted effect of over 65% in size
How it was run: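 Human cervical adenocarcinoma KB-8-5-11 cells, selected in colchicine to over-express P-gp and assayed without it, were exposed for 72 h to titrated compounds. An ATP-based luminescent viability signal gave AC50.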
Potency is read from the fitted curve at half-maximal effect.

Row | Structure (SMILES) | Potency | activity change, negative = cytotoxicity | outcome
1 | CC(C)[C@@H](CN1CC[C@@](C)(c2cccc(O)c2)[C@@H](C)C1)NC(=O)[C@H]1Cc2ccc(O)cc2CN1 | inactive | – | –
2 | N#CC1(N2CCCCC2)CCCCC1 | inactive | – | –
3 | O=CC=O | inactive | – | –
4 | N#C[C@@H](O[C@@H]1O[C@H](CO[C@@H]2O[C@H](CO)[C@@H](O)[C@H](O)[C@H]2O)[C@@H](O)[C@H](O)[C@H]1O)c1ccccc1 | inactive | – | –
5 | C[C@@H](Cc1ccccc1)N(C)C | inactive | – | –
6 | CC(C)=C1CC[C@]23CO[C@H](C2)[C@@](O)(C(=O)O)CCC13 (some centres undefined) | inactive | – | –
7 | COC1CC(=O)C23C(=O)NC(CC(C)C)C2C(C)=C(C)C(OO)C3/C=C(\C)CCC(O)C1O (centres undefined) | inactive | – | –
8 | O=c1[nH]c(=O)n(Cl)c(=O)n1Cl | inactive | – | –
9 | CN1[C@@H]2CC[C@H]1CC(OC(=O)C1C=Nc3ccccc31)C2 (some centres undefined) | inactive | – | –
10 | C=CC(C)(C)c1[nH]c2cccc3c2c1C[C@@H]1[C@@H]3[C@@H](OC(C)=O)[C@H](C)CN1C | inactive | – | –
11 | C[C@]12CC[C@@H](O)C[C@H]1CC[C@@H]1[C@@H]2CC[C@]2(C)C(=O)CC[C@@H]12 | inactive | – | –
12 | CC(=O)O[C@H]1C[C@H](O[C@H]2[C@@H](O)C[C@H](O[C@H]3[C@@H](O)C[C@H](OC4CC[C@@]5(C)[C@H](CC[C@@H]6[C@@H]5CC[C@]5(C)[C@@H](C7=CC(=O)OC7)CC[C@]65O)C4)O[C@@H]3C)O[C@@H]2C)O[C@H](C)[C@H]1O[C@@H]1O[C@H](CO)[C@@H](O)[C@H](O)[C@H]1O (some centres undefined) | 259 nM (active) | – | –
13 | O=c1ccc2cc(O[C@@H]3O[C@H](CO)[C@@H](O)[C@H](O)[C@H]3O)c(O)cc2o1 | inactive | – | –
14 | COC(COC(N)=O)C1=C(N2CC2)C(=O)C(C)=C(N2CC2)C1=O (centres undefined) | 6510 nM (active) | – | –
15 | CC1(C)[C@H](C=C(Cl)Cl)[C@H]1C(=O)OCc1c(F)c(F)cc(F)c1F | inactive | – | –
16 | Cc1ccccc1-n1c(CF)nc2ccc(N)cc2c1=O | inactive | – | –
17 | CCC1(C)CC(=O)NC(=O)C1 | inactive | – | –
18 | CC(=O)Oc1ccc2c3c1O[C@H]1[C@@H](OC(C)=O)C=C[C@H]4[C@@H](C2)N(C)CC[C@@]341 | inactive | – | –
19 | CC1CCC(C(C)C)C(OC(=O)c2ccccc2N)C1 (centres undefined) | inactive | – | –
20 | Oc1ccc2c3c1O[C@H]1[C@H](N(CCCl)CCCl)CC[C@@]4(O)[C@@H](C2)N(CC2CC2)CC[C@]314 | – | 0.87% [at 9.29 µM] | –

Row | Structure (SMILES) | Potency | activity change, negative = cytotoxicity | outcome
21 | COC(=O)[C@@]12C(=O)C(C)C(=O)[C@]1(C)C(C)=C[C@H]1[C@]3(C=O)CC[C@H](OC(C)=O)C(C)(C)[C@H]3CC[C@@]12C (some centres undefined) | inactive | – | –
22 | C[N+]1(C)[C@@H]2CC[C@H]1CC(OC(=O)c1c[nH]c3ccccc13)C2 (some centres undefined) | inactive | – | –
23 | CC(CCc1ccc(O)cc1)O[C@@H]1O[C@H](CO[C@H]2OC[C@](O)(CO)[C@H]2O)[C@@H](O)[C@H](O)[C@H]1O (some centres undefined) | inactive | – | –
24 | CCN1C[C@]2(COC)[C@H](O)C[C@H](OC)[C@@]34[C@@H]5C[C@@]6(O)[C@H](OC(=O)c7ccccc7)[C@@H]5[C@@](OC(C)=O)([C@@H]([C@H](OC)[C@H]23)[C@@H]14)[C@@H](O)[C@@H]6OC | inactive | – | –
25 | COC1C(O)C(OC2CCC3(C=O)C(CCC4C3CCC3(C)C(C5=CC(=O)OC5)CCC43O)C2)OC(C)C1OC1OC(CO)C(O)C(O)C1O (centres undefined) | 432 nM (active) | – | –
26 | CC(=O)OC1CC(O)C(C)(C)C2CC(OC(C)=O)C3(C)C(CCC4(C)C(c5ccoc5)C(=O)C5OC543)C12C (centres undefined) | inactive | – | –
27 | O=C1C[C@@H]2OCC=C3CN4CC[C@]56c7ccccc7N1[C@H]5[C@H]2[C@H]3C[C@H]46 (tested in a mixture with another compound) | inactive | – | –
28 | CCC1NC(=O)C2C(Cl)C(Cl)CN2C(=O)C(C(C)O)NC(=O)CC(c2ccccc2)NC(=O)C(CO)NC1=O (centres undefined) | inactive | – | –
29 | [S]=[Sb](=[S])[S][Sb](=[S])=[S] | inactive | – | –
30 | Cn1ncnc1COc1nn2c(-c3c(F)cccc3F)nnc2cc1C1CCC1 | inactive | – | –
31 | C/C=C(\C)C(=O)OC1CC2C(CC=C3CC(OC4CC(OC)C(OC5CC(OC)C(OC6OC(C)C(OC7OC(CO)C(O)C(O)C7O)C(OC)C6O)C(C)O5)C(C)O4)CCC32C)C2(O)CCC(C(C)=O)C12C (centres undefined) | – | 9.6% [at 9.29 µM] | –
32 | COC1CC(O[C@H]2CC[C@@]3(C)C(=CCC4C3C(O)[C@@H](O)[C@]3(C)[C@@H](C(C)=O)CC[C@]43O)C2)OC(C)C1OC1CC(OC)C(OC2OC(C)C(O)C(O)C2O)C(C)O1 (some centres undefined) | – | – | inactive [at 9.29 µM]
33 | F/C(COc1ccc2c(c1)[nH]c1ccccc12)=C1/CN2CCC1CC2 | inactive | – | –
34 | CCC(C)(C#N)O[C@@H]1O[C@H](CO)[C@@H](O)[C@H](O)[C@H]1O (some centres undefined) | inactive | – | –
35 | CCc1[nH]c2ccc(OC)cc2c1CCN(C)C | inactive | – | –
36 | S=C=S | inactive | – | –
37 | CC(C)(O)[C@H]1O[C@H]2CC[C@@]3(C)[C@@](O)(CC[C@H]4Cc5c([nH]c6ccccc56)[C@@]43C)C2=CC1=O | inactive | – | –
38 | CC1=C2C(=O)C3[C@@H](CC=C4C[C@@H](O)CC[C@@]43C)[C@@H]2CC[C@]12O[C@@H]1C[C@H](C)CN[C@H]1[C@H]2C (some centres undefined) | inactive | – | –
39 | Clc1ccc(Cl)cc1 | inactive | – | –
